IDE exosite inh = exo-site inhibitors of human IDE, primary screen, biochemical, fluorescence anisotropy, probe displacement. Insulin-degrading enzyme (Homo sapiens), P14735. purified IDE, FL-6b probe fluorescence polarization; stronger effect = lower value. z-score at 20 µM. actives 6.3% (n = 17,000);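 active = z-score of -3 or lower, meaning strong loss of probe binding signal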;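 note: His-tagged human IDE residues 42-1019 made in E. coli with 30 nM FL-6b probe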
Target sequence (P14735 42-1019 limits assumed): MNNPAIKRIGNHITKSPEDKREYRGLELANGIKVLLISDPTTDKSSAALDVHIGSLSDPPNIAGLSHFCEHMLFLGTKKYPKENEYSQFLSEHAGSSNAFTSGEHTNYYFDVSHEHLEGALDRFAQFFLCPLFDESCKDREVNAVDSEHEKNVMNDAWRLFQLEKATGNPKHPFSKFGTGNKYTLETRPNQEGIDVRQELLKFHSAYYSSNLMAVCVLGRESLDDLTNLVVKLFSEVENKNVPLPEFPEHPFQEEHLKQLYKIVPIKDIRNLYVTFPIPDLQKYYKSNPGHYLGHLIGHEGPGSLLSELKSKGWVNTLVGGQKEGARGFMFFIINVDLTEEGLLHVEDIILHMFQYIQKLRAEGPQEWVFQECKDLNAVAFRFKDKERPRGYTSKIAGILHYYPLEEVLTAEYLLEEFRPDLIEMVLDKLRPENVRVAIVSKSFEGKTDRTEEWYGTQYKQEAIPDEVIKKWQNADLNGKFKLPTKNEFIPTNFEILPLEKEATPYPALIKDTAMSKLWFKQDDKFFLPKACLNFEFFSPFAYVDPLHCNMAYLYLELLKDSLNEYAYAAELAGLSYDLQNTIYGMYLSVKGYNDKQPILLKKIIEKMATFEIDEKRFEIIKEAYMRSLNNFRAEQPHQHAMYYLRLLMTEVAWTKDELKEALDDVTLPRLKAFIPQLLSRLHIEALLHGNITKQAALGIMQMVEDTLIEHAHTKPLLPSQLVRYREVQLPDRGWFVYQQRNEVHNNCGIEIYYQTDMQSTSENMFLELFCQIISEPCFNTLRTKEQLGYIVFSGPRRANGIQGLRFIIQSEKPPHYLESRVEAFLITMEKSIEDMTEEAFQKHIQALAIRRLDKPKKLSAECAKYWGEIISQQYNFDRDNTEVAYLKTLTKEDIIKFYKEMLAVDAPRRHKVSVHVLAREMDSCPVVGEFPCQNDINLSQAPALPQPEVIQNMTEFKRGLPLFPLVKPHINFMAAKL
* = called active by the depositor; ! = not confirmed by another sample. The full list was thinned out, with hits kept by preference.

What do the screens show for `CO[C@H]1CN(C)C(=O)c2ccc(NC(=O)Nc3ccccc3)cc2OC[C@@H](C)N(C(=O)CC2CC2)C[C@H]1C`?
IDE exosite inh: 0.52

How did COc1ccccc1-c1ccccc1[C@@H]1[C@@H](C#N)N(C(=O)CN(C)C)[C@H]1CO do in these assays?
IDE exosite inh: -0.25

What do the screens show for `Cc1ccccc1-c1ccc([C@@H]2[C@H]3CN(C(=O)Nc4ccccc4)CCCCN3[C@H]2CO)cc1`?
IDE exosite inh: 0.79

Results for O=C(CC1CC1)N1CC2(C1)[C@@H](c1ccccc1)[C@@H](CO)N2Cc1ccccn1 ?
IDE exosite inh: 0.79

What do the screens show for `COc1ccccc1-c1ccccc1[C@@H]1[C@H](C#N)N(C(=O)CN(C)C)[C@H]1CO`?
IDE exosite inh: -0.82

What do the screens show for `COCC#Cc1ccc([C@H]2[C@@H](CO)N3C(=O)CN(C(=O)CN4CCOCC4)C[C@H]23)cc1`?
IDE exosite inh: 1

Results for O=C(Nc1ccccc1F)N1CC(=O)N2[C@H](CO)[C@H](c3ccc(C#Cc4ccc(F)cc4)cc3)[C@H]2C1 ?
IDE exosite inh: 1.9

What do the screens show for `COc1cccc(NC(=O)N2CC(=O)N3[C@H](CO)[C@@H](c4ccc(C5=CCCC5)cc4)[C@H]3C2)c1`?
IDE exosite inh: 2.9

How did O=C(C1CCCCC1)N1CC(=O)N2[C@H](C1)[C@@H](c1ccc(C#Cc3cccc(F)c3)cc1)[C@@H]2CO do in these assays?
IDE exosite inh: -0.09

How did C/C=C/c1ccc([C@H]2[C@@H](C#N)N(C(=O)c3cccnc3)[C@H]2CO)cc1 do in these assays?
IDE exosite inh: -0.63

What do the screens show for `Cc1ccccc1-c1ccc([C@H]2[C@H]3CN(C(=O)Nc4ccc(F)cc4)CCCCN3[C@H]2CO)cc1`?
IDE exosite inh: 3.4

Results for O=C(CN1CCOCC1)N1CC(=O)N2[C@H](CO)[C@@H](c3ccc(/C=C/c4ccccc4)cc3)[C@@H]2C1 ?
IDE exosite inh: -4.4*

Results for COCCNC(=O)C[C@@H]1CC[C@@H]2[C@H](COC[C@H](O)CN2C(=O)c2cc(Cl)cc(Cl)c2)O1 ?
IDE exosite inh: -0.85

Results for C[C@@H]1CCn2cc(nn2)COC[C@@H](c2ccccc2)NC1=O ?
IDE exosite inh: 0.6

Results for COc1cccc(S(=O)(=O)N2C[C@@H]3N[C@H](C2)C3c2ccc(-c3ccccc3OC)cc2)c1 (stereo partly specified) ?
IDE exosite inh: -2.2

What do the screens show for `CCC(=O)NC[C@H]1[C@H](c2ccccc2)[C@@H](CO)N1C(=O)C1CCC1`?
IDE exosite inh: 0.28

How did CO[C@H]1CN(C)C(=O)c2cc(NC(=O)c3ccc(Oc4ccccc4)cc3)ccc2OC[C@H](C)NC[C@H]1C do in these assays?
IDE exosite inh: -14*!

What do the screens show for `O=C(CC1CC1)N1CC2(C1)[C@H](c1ccccc1)[C@H](CO)N2Cc1ccccn1`?
IDE exosite inh: -1.2

What do the screens show for `OC[C@H]1[C@@H](c2ccc(-c3ccccc3)cc2)[C@@H]2CN(Cc3cncnc3)CCCCN12`?
IDE exosite inh: -1.1

What do the screens show for `CS(=O)(=O)N1CCCCN2[C@@H](CO)[C@H](c3ccc(C#Cc4ccccn4)cc3)[C@@H]2C1`?
IDE exosite inh: -3.9*

How did COc1cccc(-c2ccc([C@H]3[C@H]4CN(C(=O)c5ccc(F)cc5)CCCCN4[C@H]3CO)cc2)c1 do in these assays?
IDE exosite inh: 1.4

Results for N#C[C@H]1[C@H](c2ccccc2-c2cccc(F)c2)[C@@H](CO)N1C(=O)C1CCOCC1 ?
IDE exosite inh: 2

What do the screens show for `O=C(c1ccccc1)N1CC(=O)N2[C@H](C1)[C@@H](c1ccc(-c3ccccc3)cc1)[C@@H]2CO`?
IDE exosite inh: -0.84

How did CN(C)CC(=O)N[C@H]1C=C[C@@H](CC(=O)NCc2ccc(Cl)cc2)O[C@H]1CO do in these assays?
IDE exosite inh: 3.2

Results for CCC(=O)N1CCCCN2[C@H](C1)[C@@H](c1ccc(C#Cc3ccccc3)cc1)[C@@H]2CO ?
IDE exosite inh: -1.3

How did COCC#Cc1ccc([C@H]2[C@@H](CO)N3CCCCN(C(=O)Nc4cc(F)ccc4F)C[C@H]23)cc1 do in these assays?
IDE exosite inh: -0.3

How did O=C(Nc1ccccc1)N1CCCCN2[C@@H](CO)[C@H](c3ccc(C#Cc4ccccc4)cc3)[C@@H]2C1 do in these assays?
IDE exosite inh: -3

How did CN(C)C(=O)c1cccc(-c2ccc([C@H]3[C@H]4CN(CC5CCOCC5)CCCCN4[C@H]3CO)cc2)c1 do in these assays?
IDE exosite inh: 1.9

What do the screens show for `O=S(=O)(c1ccc(F)cc1)N1CCCCN2[C@@H](CO)[C@H](c3ccc(C#CC4CC4)cc3)[C@@H]2C1`?
IDE exosite inh: -0.34

How did O=C(C1CCOCC1)N1CC(=O)N2[C@H](CO)[C@@H](c3ccc(Br)cc3)[C@@H]2C1 do in these assays?
IDE exosite inh: -2.6

What do the screens show for `O=C(c1cnccn1)N1CC(=O)N2[C@H](CO)[C@@H](c3ccc(-c4ccccc4)cc3)[C@H]2C1`?
IDE exosite inh: -0.27

How did CN1CCCCN2[C@@H](CO)[C@H](c3ccc(-c4ccccc4)cc3)[C@@H]2C1 do in these assays?
IDE exosite inh: -2.7

What do the screens show for `CCCNC(=O)N1CC(=O)N2[C@H](CO)[C@@H](c3ccc(C#Cc4cccc(OC)c4)cc3)[C@H]2C1`?
IDE exosite inh: 0.01

Results for COc1ccc(-c2ccc([C@H]3[C@H]4CN(C(=O)NC(C)C)CCCCN4[C@H]3CO)cc2)cc1 ?
IDE exosite inh: -11*

What do the screens show for `CCS(=O)(=O)N1CCCCN2[C@H](CO)[C@@H](c3ccc(C#Cc4ccccc4OC)cc3)[C@H]2C1`?
IDE exosite inh: -6.5*

What do the screens show for `Cc1ccc(S(=O)(=O)NCC[C@@H]2CC[C@@H](NC(=O)c3cccnc3)[C@@H](CO)O2)cc1`?
IDE exosite inh: 3.3

What do the screens show for `C[C@H](CO)N1C[C@H](C)[C@@H](CN(C)Cc2ccccc2C(=O)O)Oc2cc(-c3ccc(F)cc3)ccc2S1(=O)=O`?
IDE exosite inh: -1.5

What do the screens show for `O=C(Cc1ccccn1)N1CC(=O)N2[C@@H](CO)[C@H](c3ccc(C#CCC4CCCC4)cc3)[C@@H]2C1`?
IDE exosite inh: -0.89

Results for CCS(=O)(=O)N1CC(=O)N2[C@@H](CO)[C@H](c3ccc(C#Cc4ccc(F)cc4)cc3)[C@@H]2C1 ?
IDE exosite inh: 3.8

How did O=C(NC[C@H]1[C@@H](c2ccccc2)[C@@H](CO)N1CC1CCCC1)c1ccncc1 do in these assays?
IDE exosite inh: 5

How did CC(=O)N(C[C@@H]1N[C@@H](CO)[C@H]1c1ccc(-c2ccc(F)cc2)cc1)C(C)C do in these assays?
IDE exosite inh: 2.3

What do the screens show for `COCC(=O)N1CCCCN2[C@H](CO)[C@H](c3ccc(C#Cc4cccnc4)cc3)[C@@H]2C1`?
IDE exosite inh: -3.1*

How did CO[C@@H]1CN(C)C(=O)c2cc(NC(=O)Nc3cc(F)ccc3F)ccc2OC[C@H](C)NC[C@H]1C do in these assays?
IDE exosite inh: 2.2

How did N#C[C@H]1[C@@H](c2ccc(C3=CCCC3)cc2)[C@H](CO)N1C(=O)c1cccc(F)c1 do in these assays?
IDE exosite inh: 4.1

How did COc1ccccc1-c1ccc([C@@H]2[C@@H](CO)N(CC3CC3)C23CN(S(C)(=O)=O)C3)cc1 do in these assays?
IDE exosite inh: -0.36

How did CN(C)CC#Cc1ccc([C@H]2[C@@H](CO)N3C(=O)CN(C(=O)Cc4cccnc4)C[C@H]23)cc1 do in these assays?
IDE exosite inh: 3.2

Results for N#C[C@H]1[C@H](c2ccc(-c3cccc(F)c3)cc2)[C@H](CO)N1C(=O)c1cccnc1 ?
IDE exosite inh: -6*

Screens (PubChem)
